Test results taken from PubChem BioAssay (EPA / NIEHS).
The source made the active and inactive calls. How the source made its calls: active means hit-call score of the fitted dose curve at least 0.9, where 1 is the maximum; inconclusive means response in the unintended direction; inactive means score below 0.9.

Each molecule was assayed against Peroxisome proliferator-activated receptor gamma (Homo sapiens) (UniProt P37231) (assay: OT_PPARg_PPARgSRC1_1440: Odyssey Thera (OT) 24-hour Protein-Complementation Assay for Peroxisome Proliferator-activated Receptor Gamma/ SRC-1 Co-activator (AID 2283388);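 further: nuclear to cytoplasmic ratio of reconstituted Venus YFP fluorescence in fixed imaged cells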).
Chain of Peroxisome proliferator-activated receptor gamma (Homo sapiens) (P37231 whole entry, looked up, the tested form may be a part): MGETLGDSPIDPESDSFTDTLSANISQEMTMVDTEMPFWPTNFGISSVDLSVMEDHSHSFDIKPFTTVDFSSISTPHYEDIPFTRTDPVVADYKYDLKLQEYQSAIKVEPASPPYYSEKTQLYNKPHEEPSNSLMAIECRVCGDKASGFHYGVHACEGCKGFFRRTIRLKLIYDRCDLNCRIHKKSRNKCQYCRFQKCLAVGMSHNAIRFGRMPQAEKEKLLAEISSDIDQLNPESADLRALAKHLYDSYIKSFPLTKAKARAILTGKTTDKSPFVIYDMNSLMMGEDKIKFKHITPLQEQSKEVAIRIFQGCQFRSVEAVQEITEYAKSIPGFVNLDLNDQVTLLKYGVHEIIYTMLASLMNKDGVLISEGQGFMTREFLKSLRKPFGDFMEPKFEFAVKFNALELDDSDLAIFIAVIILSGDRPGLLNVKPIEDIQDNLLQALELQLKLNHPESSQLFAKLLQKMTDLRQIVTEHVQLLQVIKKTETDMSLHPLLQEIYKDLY
Procedure: OT_PPARg_PPARgSRC1_1440 is a cell-based assay that uses HEK293T, a human kidney cell line, with measurements taken at 24 hours after chemical dosing in a 384-well plate.OT_PPARg_PPARgSRC1_1440 is one of one assay component(s) measured or calculated from the OT_PPARg_PPARgSRC1_1440 assay. It is designed to make measurements of protein fragment complementation, a form of binding reporter, as detected with fluorescence intensity signals by Protein-fragment Complementation technology.Data from the assay component OT_PPARg_PPARgSRC1_1440 was analyzed into 1 assay endpoint. This assay endpoint, OT_PPARg_PPARgSRC1_1440, was analyzed in the positive analysis fitting direction relative to DMSO as the negative control and baseline of activity. Using a type of binding reporter, measures of receptor for gain-of-signal activity can be used to understand the binding at the pathway-level as they relate to the gene PPARG. Furthermore, this assay endpoint can be referred to as a primary readout, because the performed assay has only produced 1 assay endpoint. To generalize the intended target to other relatable targets, this assay endpoint is annotated to the nuclear receptor intended target family, where the subfamily is non-steroidal.
The OT PPARg/SRC-1 assay assessed receptor-chemical interactions using a rapidly maturing, intensely fluorescent mutant of YFP known as Venus, rationally dissected into two separate fragments. The fragments were obtained as follows: first, fragments coding for YFP1 and YFP2 (corresponding to amino acid residues 1-158 and 159-239 of the full length YFP, respectively) were generated by oligonucleotide synthesis (Blue Heron Biotechnology), and then PCR mutagenesis was used to generate the mutant fragments IFP1 and IFP2. Fusion constructs were transfected into HEK293T cells with a (Gly4Ser)2 linker between the PPARg/SRC-1 and YFP fragment genes to facilitate complementation when interacting proteins bring fragments into close proximity. The construct is transiently transfected in HEK293T cells 48 hours prior to treatment with test compounds. Cells are seeded into optical quality 384-well poly-D-lysine coated plates in MEM alpha medium (Invitrogen) supplemented with 10 percent FBS (Gemini Bio-Products) 1 percent penicillin and 1 percent streptomycin, and grown in 37C incubator equilibrated to 5 percent CO2. Cells are allowed to adhere for 24 hours prior to treatment with compounds of interest or controls for 24 hours. Cells are fixed in 4 percent formaldehyde and stained with Draq5 (BioStatus) to identify cells and subcellular compartment boundaries prior to signal detection. 8 Images per well were acquired on an Evotec Opera at 2 wavelengths (488 and 635nm), and the ratio of fluorescence in the nucleus relative to fluorescence in the cytoplasm (N/C Ratio) in the 488nm channel was calculated for a minimum of 350 cells per image.

outcome, inactive:
O=C(O)Cc1cccc2ccccc12
CCCCCOC(=O)CCC
CC(C)=CCCC(C)=CCCC(C)=CCO
CC(C)(C#N)c1cc(Cn2cncn2)cc(C(C)(C)C#N)c1
C=CC(C)(O)CCC=C(C)CCC=C(C)C (stereo not given)
O=c1cc(-c2ccccc2)oc2cc(O)cc(O)c12
O=C(Cl)c1cccc(C(=O)Cl)c1
CCN(CC)c1ccc(C(=C2C=CC(=[N+](CC)CC)C=C2)c2ccc(S(=O)(=O)O)cc2S(=O)(=O)[O-])cc1
CCCCCCCCC
CC(C)=CCC[C@](C)(O)[C@@H]1CC=C(C)CC1
CCCCCCCCCCCCCCCC(=O)O
c1ccc(CCCc2ccccn2)cc1
CCCCCCCCCCCCN
CCCCCCCCCCCCCCCC(=O)OC[C@H](O)[C@H]1OC(=O)C(O)=C1O
CC(C)CCCCCCCOC(=O)c1ccc(C(=O)OCCCCCCCC(C)C)c(C(=O)OCCCCCCCC(C)C)c1
CCCCCCCCCC=O
CC(C)(N)CO
O=C(Oc1ccccc1)c1ccc(O)cc1
CCC(=O)/C=C/C1C(C)=CCCC1(C)C (stereo not given)
NC(=O)Nc1ccc(Cl)cc1
CC(C)C[C@H]1C(=O)N2CCC[C@H]2[C@]2(O)O[C@](NC(=O)[C@@H]3C=C4c5cccc6[nH]c(Br)c(c56)C[C@H]4N(C)C3)(C(C)C)C(=O)N12
CCCCCCCCCCCCCCCCCC(=O)OCC(CC)CCCC (stereo not given)
CCCC1CCC(=O)O1 (stereo not given)
CC(=O)C=CC1=C(C)CCCC1(C)C
COc1cc(C(C)(C)C)c(O)c(C(C)(C)C)c1
CCCCCC(CO)CCC (stereo not given)
CC(=O)OCCOC(C)=O
CC1=CC(=O)NS(=O)(=O)O1
CCCC/C=C\CCCCCCCCCC=O
NCCCN1CCOCC1
CCCCCCCCC=O
CCC/C=C/C=O
CCCCCCCCCCCCCOS(=O)(=O)O
OCCN1CCNCC1
NCCCCCCN
CCCOCC(C)O (stereo not given)
CCCCCCCCCCCCCC(=O)O
CCCCOCCOCCOCCOCCO
CC(=O)OCCC(C)CC(C)(C)C (stereo not given)
O=C(O)CCCCCCCC(=O)O
